SMILES strings stand for the structures. Several values for one entry are separate records, joined by “and”; a condition that tells them apart may be missing. Equal entries are not always repeated. Inconclusive results are not listed. A structure can be active in one record and inactive in another. Activity calls are given as the source filed them. Unless noted, the call rests on the fitted dose curve.

Assay [1] in a line: Nuclear factor erythroid 2-related factor 2/antioxidant responsive element (Nrf2/ARE) small molecule agonists: qHTS cell viability counter screen in human keratinocytes (AID 1919968; active means well fitted curve in the direction sought with a large enough effect in the repeat runs; an effect the other way counts as inactive or inconclusive; further: nearly all actives have a fitted effect of over 55% in size; further: potency means the concentration at half of the fitted maximal effect). The procedure, abridged:
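In human HaCaT keratinocytes stably expressing an ARE-driven luciferase, compound exposure lasted 23 h at 37 C under 5% CO2. Viable cells are quantified with a protease-based fluorogenic reagent (CellTiter-Fluor) read 1 h after addition.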
Background: Quantitative high-throughput screening tests each substance at several concentrations.

Assay [2] in a line: Nuclear factor erythroid 2-related factor 2/antioxidant responsive element (Nrf2/ARE) small molecule agonists: luciferase reporter gene qHTS assay in human keratinocytes (AID 1919969). Further: nearly all actives have a fitted effect of over 35% in size. Further: potency means the concentration at half of the fitted maximal effect.
Assay [3] has as its target Gonadotropin-releasing hormone receptor (Homo sapiens) (UniProt P30968). Put plainly: Human gonadotropin-releasing hormone receptor (GnRHR) small molecule agonists, calcium flux assay in GnRHR-HEK293 cells (AID 1920063). Further: nearly all actives have a fitted effect of over 35% in size. In outline: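 Intracellular calcium rise is the read-out: engineered human GnRHR HEK293 cells, dye-loaded, are exposed to DMSO-dissolved compounds and fluorescence at Ex/Em 480/540 is tracked for 3 min.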
In general terms: Calcium flux is commonly read through the fluorescence of an indicator in the cells.

Assay [4] concerns the target KiSS-1 receptor (Homo sapiens) (UniProt Q969F8). Put plainly: Human kisspeptin (KISS1R) small molecule agonists, calcium flux assay in KISS1R-HEK293 cells (AID 1920064; active means well fitted curve in the direction sought with a large enough effect in the repeat runs; an effect the other way counts as inactive or inconclusive). The procedure, abridged: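 Concentration-response testing used 15 concentrations in triplicate on human KISS1R-expressing HEK293 cells. Calcium-dependent fluorescence (Ex/Em 480/540) was followed kinetically for 3 min after compound transfer.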

Assay [5] is described as follows: G protein-coupled receptor (GPCR) small molecule agonists, calcium flux assay: HEK293 wild type cell line counter screen (AID 1920065). In outline: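 Fluorescence intensity signals activation. After overnight (18 h) culture and a 1 h calcium dye load at 37 C, compounds are added by pin tool and the plate read at 480/540 nm for 3 min in 1 s steps.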
The nature of assay [6]: p53 small molecule agonists, cell-based qHTS assay with human liver microsomes (AID 1963577).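 Further: p53 response element beta-lactamase reporter cells with liver microsomes plus NADPH.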 The procedure, abridged: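 16 h, 37 C exposure of p53RE-bla cells to compounds with human liver microsomes and NADPH (0.5 mg/mL final each); detection via LiveBLAzer mixture, 2 h dark at room temperature.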
A short description of assay [7]: p53 small molecule agonists, cell-based qHTS assay with rat liver microsomes (AID 1963578). The procedure, abridged: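 With rat liver microsomes and NADPH present (0.5 mg/mL final each), p53RE-bla cells are treated with compound for 16 h at 37 C. LiveBLAzer detection mixture is then applied for 2 h at room temperature in the dark.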
Assay [8] can be described thus: p53 small molecule agonists, cell-based qHTS assay with human liver microsomes: qHTS cell viability counter screen (AID 1963579). Further: nearly all actives have a fitted effect of over 45% in size. In outline: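 In this multiplexed counter screen, the reporter plates were subsequently treated with CellTiter-Glo so that cell viability, reflected by luminescence, could be recorded for p53RE-bla cells dosed 16 h with compounds under microsomal activation (HLM and NADPH).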

Assay [9] in a line: p53 small molecule agonists, cell-based qHTS assay with rat liver microsomes: qHTS cell viability counter screen (AID 1963580). Further: nearly all actives have a fitted effect of over 45% in size. The procedure, abridged: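 Cytotoxicity counter screen: intracellular ATP read by CellTiter-Glo luminescence in the p53 reporter wells. HCT-116 p53RE-bla cells were treated for 16 h at 37 C alongside rat liver microsomes and NADPH, each 0.5 mg/mL final.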

Assay [10] is described as follows: p53 small molecule agonists, cell-based qHTS assay: qHTS cell viability counter screen (AID 1963581). Further: nearly all actives have a fitted effect of over 45% in size. In outline:
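Luminescence from CellTiter-Glo, reflecting ATP content, serves as the cytotoxicity measure; it is taken after the 2 h reporter substrate step in HCT-116 p53RE-bla cells dosed for 16 h at 37 C.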

The nature of assay [11]: p53 small molecule agonists, cell-based qHTS assay (AID 1963582; active means well fitted activation curve with a large enough effect in the signal ratio in the repeat runs, not every such curve was filed as active; the % refers to the signal ratio). The procedure, abridged: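 After plating, p53RE-bla cells sat 5 h in the incubator; compounds or DMSO vehicle were pinned in; a 16 h incubation at 37 C followed; FRET substrate was added and, 2 h later at RT, fluorescence was measured.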
In assay [12] the target is Muscarinic acetylcholine receptor M1 (Homo sapiens) (UniProt P11229). Put plainly: Cholinergic receptor muscarinic 1 (CHRM1) small molecule antagonists, cell-based qHTS assay (AID 1963588). Further: nearly all actives have a fitted effect of over 40% in size. In outline:
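Compounds were tested at 15 concentrations in three independent runs. Dye-loaded CHRM1-CHO cells were exposed 5 min at room temperature before stimulation by acetylcholine added at 50nM. Intracellular calcium was read kinetically on FDSS for 3 min.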

The target is the same in assay [13]. Put plainly: Cholinergic receptor muscarinic 1 (CHRM1) small molecule agonists, cell-based qHTS assay (AID 1963589). Further: nearly all actives have a fitted effect of over 35% in size. In outline: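 Fluorescent calcium dye reports M1 activation in stably transfected CHO cells. Compounds, 15 concentrations, added after 1 h dye loading at 37 C; kinetic reading at 1 sec intervals.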
A short description of assay [14]: cAMP Responsive Elements (CRE) small molecule agonists, cell-based qHTS assay (AID 1963590). In outline: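 Compound exposure lasted 3 h at 37 C/5% CO2 in CRE-bla HEK 293T cells grown in assay medium with 10% dialyzed FBS and 25 mM HEPES. Reporter signal came from LiveBLAzer B/G FRET substrate, 2 h, room temperature.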
Assay [15] is described as follows: cAMP Responsive Elements (CRE) small molecule antagonists, cell-based qHTS assay (AID 1963591; active means well fitted inhibition curve with a large enough effect in the signal ratio in the repeat runs, not every such curve was filed as active; the % refers to the signal ratio). In outline: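 Stimulation used NKH477 at a final 0.25 uM for 3 h in compound-treated CRE-bla HEK293T cells, seeded 18 h beforehand. Reporter activity was measured with LiveBLAzer B/G FRET substrate after 2 h at room temperature.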
Assay [16] has as its target Beta-2 adrenergic receptor (Homo sapiens) (UniProt P07550). Put plainly: Adrenergic beta2 receptor (ADRB2) small molecule antagonists, cell-based qHTS assay (AID 1963592). Further: series mostly up to about 92 µM; nearly all actives have a fitted effect of over 50% in size. In outline: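 Assay format: CHO-ADRB2 cells, 18-20hr seeding at 37C/5% CO2, then compound plus 1nM isoproterenol agonist mix for 0.5hr RT. Homogeneous time-resolved fluorescence cAMP detection after 1hr, expressed as 665/615 nm ratio.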

The target is the same in assay [17]. Kind of assay: Adrenergic beta2 receptor (ADRB2) small molecule agonists, cell-based qHTS assay (AID 1963593).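 Further: CHO cells stably overexpressing human ADRB2.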 In outline:
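CHO cells stably over-expressing ADRB2 were plated overnight at 37C, then dosed with compounds plus a stimulation mix containing 100uM IBMX and 25uM Ro-20-1724 for 0.5hr at room temperature. cAMP was measured by HTRF competition, 1hr.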

Assay [18] addresses D(2) dopamine receptor (Homo sapiens) (UniProt P14416). Put plainly: Dopamine D2 receptor (DRD2) small molecule agonists, cell-based qHTS assay (AID 1963594). Further: nearly all actives have a fitted effect of over 35% in size. The procedure, abridged:
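cAMP accumulation in DRD2-HEK293 cells measured by HTRF after 1 h detection; compounds added 10 min before NKH477 (200nM […]) forskolin-analogue stimulation, 30 min at room temperature, with Ro20-1724 present at 0.1 mM final.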

Assay [19] shares this target. Kind of assay: Dopamine D2 receptor (DRD2) small molecule antagonists, cell-based qHTS assay (AID 1963595; active means well fitted inhibition curve with a large enough effect in the signal ratio in the repeat runs, with a control signal flat; the % refers to the signal ratio). The procedure, abridged:
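Antagonist mode in DRD2-HEK293 cells: after compound addition with 0.1 mM Ro20-1724, cells received quinpirole (12 nM) and NKH477 (200 nM) for 30 min at room temperature; HTRF cAMP read after 1 h detection.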

Assay [20] deals with 5-hydroxytryptamine receptor 2A (Homo sapiens) (UniProt P28223). Kind of assay: 5-hydroxytryptamine receptor 2A (HTR2A) small molecule agonists, cell-based qHTS assay (AID 1963587). Further: nearly all actives have a fitted effect of over 30% in size. Further: potency means the concentration at half of the fitted maximal effect. In outline: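 Kinetic calcium-flux fluorescence (2 min, 1 sec intervals) after compound addition in agonist mode. HTR2A-CHO cells were cultured 18 h, then dye-loaded 1 h at 37 C.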
5-hydroxytryptamine receptor 2A (Homo sapiens), sequence (P28223 whole entry, looked up): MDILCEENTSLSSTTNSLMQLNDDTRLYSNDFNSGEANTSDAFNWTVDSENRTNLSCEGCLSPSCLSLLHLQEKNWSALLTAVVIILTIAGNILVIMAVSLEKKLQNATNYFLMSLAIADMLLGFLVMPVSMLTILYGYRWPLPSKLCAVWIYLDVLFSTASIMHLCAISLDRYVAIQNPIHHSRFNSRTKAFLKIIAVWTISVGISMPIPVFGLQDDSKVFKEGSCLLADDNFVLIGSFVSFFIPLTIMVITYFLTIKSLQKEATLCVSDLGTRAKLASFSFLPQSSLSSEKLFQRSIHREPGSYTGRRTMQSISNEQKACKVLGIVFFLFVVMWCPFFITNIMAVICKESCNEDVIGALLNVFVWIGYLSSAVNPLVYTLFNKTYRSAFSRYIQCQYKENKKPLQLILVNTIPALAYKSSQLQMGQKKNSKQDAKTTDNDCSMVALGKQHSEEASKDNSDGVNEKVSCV

KiSS-1 receptor (Homo sapiens), sequence (Q969F8 whole entry, looked up): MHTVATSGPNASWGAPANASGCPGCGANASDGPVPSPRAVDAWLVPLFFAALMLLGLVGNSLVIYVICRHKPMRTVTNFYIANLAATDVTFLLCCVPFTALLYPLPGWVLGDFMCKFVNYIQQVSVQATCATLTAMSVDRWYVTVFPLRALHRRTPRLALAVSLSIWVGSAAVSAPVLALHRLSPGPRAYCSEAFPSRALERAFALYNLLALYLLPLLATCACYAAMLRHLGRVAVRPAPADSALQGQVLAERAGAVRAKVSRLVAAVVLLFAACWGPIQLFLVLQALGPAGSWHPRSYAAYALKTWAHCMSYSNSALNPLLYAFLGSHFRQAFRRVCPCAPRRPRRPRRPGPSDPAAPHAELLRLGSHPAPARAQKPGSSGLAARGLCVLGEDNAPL
Gonadotropin-releasing hormone receptor (Homo sapiens), sequence (P30968 whole entry, looked up): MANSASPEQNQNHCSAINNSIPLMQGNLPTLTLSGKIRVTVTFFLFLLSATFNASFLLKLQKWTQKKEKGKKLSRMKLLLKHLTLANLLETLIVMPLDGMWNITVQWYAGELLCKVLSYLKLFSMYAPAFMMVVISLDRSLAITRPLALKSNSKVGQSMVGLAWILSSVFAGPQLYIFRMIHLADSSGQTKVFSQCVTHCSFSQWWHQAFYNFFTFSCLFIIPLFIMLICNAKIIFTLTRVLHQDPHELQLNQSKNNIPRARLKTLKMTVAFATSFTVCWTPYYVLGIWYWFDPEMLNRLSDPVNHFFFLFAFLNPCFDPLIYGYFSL
D(2) dopamine receptor (Homo sapiens), sequence (P14416 whole entry, looked up): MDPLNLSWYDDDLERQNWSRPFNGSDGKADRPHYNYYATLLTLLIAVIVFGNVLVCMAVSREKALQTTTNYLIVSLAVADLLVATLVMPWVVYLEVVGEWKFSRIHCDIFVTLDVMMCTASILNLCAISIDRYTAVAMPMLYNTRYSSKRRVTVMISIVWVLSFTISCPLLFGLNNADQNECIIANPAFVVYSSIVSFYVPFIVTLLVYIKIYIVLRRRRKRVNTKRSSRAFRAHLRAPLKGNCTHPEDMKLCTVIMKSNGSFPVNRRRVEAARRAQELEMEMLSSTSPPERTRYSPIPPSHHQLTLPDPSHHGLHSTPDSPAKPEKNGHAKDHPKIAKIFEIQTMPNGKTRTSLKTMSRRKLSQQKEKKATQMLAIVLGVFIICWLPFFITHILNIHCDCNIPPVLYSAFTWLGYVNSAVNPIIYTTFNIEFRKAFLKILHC
Beta-2 adrenergic receptor (Homo sapiens), sequence (P07550 whole entry, looked up): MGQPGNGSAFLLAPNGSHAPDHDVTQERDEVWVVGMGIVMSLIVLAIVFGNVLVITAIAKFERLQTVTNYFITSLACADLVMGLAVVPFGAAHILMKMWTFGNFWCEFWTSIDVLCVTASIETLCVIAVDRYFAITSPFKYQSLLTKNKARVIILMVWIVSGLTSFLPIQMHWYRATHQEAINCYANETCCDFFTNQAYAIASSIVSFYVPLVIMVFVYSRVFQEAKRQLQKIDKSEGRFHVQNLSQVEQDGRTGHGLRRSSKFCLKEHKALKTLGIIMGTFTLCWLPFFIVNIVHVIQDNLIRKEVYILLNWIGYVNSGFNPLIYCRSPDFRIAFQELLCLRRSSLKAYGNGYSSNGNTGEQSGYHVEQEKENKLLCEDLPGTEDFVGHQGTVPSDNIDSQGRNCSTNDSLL
Muscarinic acetylcholine receptor M1 (Homo sapiens), sequence (P11229 whole entry, looked up): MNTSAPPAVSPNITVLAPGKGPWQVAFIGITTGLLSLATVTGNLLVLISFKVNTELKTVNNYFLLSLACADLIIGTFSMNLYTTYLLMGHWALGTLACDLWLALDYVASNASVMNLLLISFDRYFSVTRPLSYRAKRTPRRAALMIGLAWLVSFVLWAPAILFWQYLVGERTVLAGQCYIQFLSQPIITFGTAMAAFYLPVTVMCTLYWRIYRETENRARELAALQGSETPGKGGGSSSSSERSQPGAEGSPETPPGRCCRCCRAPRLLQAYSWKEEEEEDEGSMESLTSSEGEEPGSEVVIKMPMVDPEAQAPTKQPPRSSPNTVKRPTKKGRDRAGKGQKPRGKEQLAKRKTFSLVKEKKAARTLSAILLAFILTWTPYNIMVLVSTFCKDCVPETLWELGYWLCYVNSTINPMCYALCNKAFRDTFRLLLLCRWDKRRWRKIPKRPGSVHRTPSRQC

Turning to `CNc1ccccc1`, the Potency result in assay [1], in [2], in assay [3], in [4], in [5] and in assay [6] was “inactive” in each case. The Potency entry in [7], in assay [8], in assay [9], in assay [10], in assay [11] and in assay [12] was “inactive” in each case. Also, the Potency result in assay [13], in assay [14], in assay [15], in [16], in [17] and in assay [18] was “inactive” in each case. Also, in assay [19], the Potency entry was “inactive”.
For `O=[N+]([O-])c1ccccc1Nc1ccccc1`, the Potency entry in assay [1], in assay [2], in assay [3], in assay [4], in assay [5] and in [6] was “inactive” throughout. Besides, the Potency result in assay [7], in assay [8], in assay [9], in [10], in assay [11] and in [20] was “inactive” in each case. Also, the Potency entry in assay [12], in assay [13], in assay [14], in assay [15], in assay [16] and in assay [18] was “inactive” throughout. The Potency result in [19] was “inactive”.
Regarding `OCC(O)CN1CCN(c2ccccc2)CC1` (stereo unspecified), the Potency entry in assay [1], in assay [2], in assay [3], in assay [4], in [5] and in [6] was “inactive” each time. Besides, the Potency result in assay [7], in assay [8], in assay [9], in assay [10], in assay [11] and in assay [20] was “inactive” in each case. In addition, the Potency result in assay [12], in [13], in [14], in assay [15], in [16] and in [17] was “inactive” in each case. Also, the Potency result in assay [19] is “inactive”.
For the molecule `CC(C)(C)c1cc(C(C)(C)C)c(O)c(C(C)(C)C)c1`, the Potency entry in assay [1] is “inactive and 48.6 µM (active)”; in assay [2] it was 30.6 µM (active); in assay [20], 5.49 µM (active). The Potency entry in assay [3], in assay [4], in [5], in [6], in assay [7] and in assay [8] was “inactive” each time. The Potency entry in assay [9], in assay [10], in [11], in [12], in assay [13] and in assay [14] was “inactive” throughout. Further, the Potency result in assay [15], in assay [16], in assay [17], in assay [18] and in [19] was “inactive” in each case.
Turning to `Nc1cccc2c1CN(C1CCC(=O)NC1=O)C2=O` (stereo unspecified), the Potency result in assay [1], in [2], in assay [3], in assay [4], in assay [5] and in assay [6] was “inactive” each time. Besides, the Potency result in assay [7], in [8], in assay [9], in [10], in assay [11] and in assay [20] was “inactive” each time. In addition, the Potency result in [12], in assay [13], in assay [14], in assay [15], in [16] and in assay [17] was “inactive” in each case. Further, the Potency entry in [18] and in assay [19] was “inactive” in each case.
Regarding `CC(=O)O[C@@H]1C[C@@H]2CC[C@@]1(C)C2(C)C`, the Potency result in assay [1], in [2], in assay [3], in assay [4], in [5] and in assay [6] was “inactive” in each case. For the same molecule, the Potency entry in [7], in assay [8], in assay [9], in [10], in assay [11] and in assay [12] was “inactive” throughout. Besides, the Potency entry in assay [13], in assay [14], in assay [16], in assay [17], in assay [18] and in [19] was “inactive” each time.
As to `Cc1cc(N)no1`, the Potency result in assay [1], in [2], in assay [3], in [4], in assay [5] and in assay [6] was “inactive” throughout. The Potency result in [7], in [8], in assay [9], in assay [10], in [11] and in assay [12] was “inactive” in each case. Also, the Potency entry in [13], in assay [14], in assay [15], in assay [16], in assay [18] and in assay [19] was “inactive” in each case.
For `CCOC(C)(C)C`, the Potency result in assay [1], in assay [2], in assay [3], in assay [4], in [5] and in [6] was “inactive” throughout. For the same molecule, the Potency entry in [7], in assay [8], in assay [9], in [10], in assay [11] and in assay [12] was “inactive” in each case. The Potency result in assay [13], in assay [14], in assay [16], in assay [17], in assay [18] and in assay [19] was “inactive” throughout.

For the origin of these results see PubChem BioAssay (Tox21).
